From PubChem BioAssay (NCATS)
Records with an inconclusive call do not appear. Unless noted, calls come from the whole dose curve; as a rule, active = well fitted curve in either direction with a large enough effect (not every such curve was filed as active); inconclusive = small, poorly fitted or top-dose-only effect, or another doubt; inactive = flat fitted curve, though single readings scatter.

Assays:
[1] = AP1 Signaling Pathway (AID 357); details: ME-180 AP-1-bla reporter, EGF-induced, beta-lactamase ratio, 5 h; at 17.2 µM (top of the series) unless noted;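 note: ME-180 reporter cells stimulated with EGF at its EC50 level; % is set by controls: 0 for no effect and ±100 for the full control effect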
In short: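 Titration-series screen for positive or negative modulators of EC50 EGF-induced signaling in ME-180 cells carrying an AP-1-driven beta-lactamase reporter. After 5 hours at 37 degrees Celsius, CCF4 460nm/530nm emission ratio gave %Activity; AC50 values derived.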

[2] = NFAT Signaling Pathway (AID 444); details: Jurkat NFAT-bla M1, carbachol, beta-lactamase ratio, 5 h; at 17.2 µM (top of the series) unless noted;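 note: carbachol stimulus at about its EC50 of 1 µM final; % is set by controls: 0 for no effect and ±100 for the full control effect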
In short: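 Read-out: CCF4 FRET ratio (460 nm/530 nm) after 1 h RT dye loading, used for %activity and AC50 from titration series. Cells: Jurkat NFAT-β-lactamase/M1 line, treated with compound plus 1 uM carbachol for 5 h, 37 °C.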

[3] = Stat Signaling Pathway (AID 446); details: ME-180 (cervical carcinoma) SIE beta-lactamase reporter, IL-6 stimulated, 5 h; at 17.2 µM (top of the series) unless noted;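 note: ME-180 cervical cancer cells given 40 pM IL-6 alongside compound; SIE-controlled beta-lactamase reporter measured as 460/530 nm FRET emission ratio; % is set by controls: 0 for no effect and ±100 for the full control effect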
In short: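 FRET read-out (405 nm excitation, 460/530 nm emission) of a beta-lactamase reporter under a STAT-inducible element in ME-180 cervical carcinoma cells. Cells with compound receive 40 pM IL-6 for 5 h. Values are normalised to AC90 stimulation and AC90 JAK-inhibitor controls.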

[4] = molecular target: Glucocorticoid receptor (Homo sapiens) (UniProt P04150); assay: GR-GFP Redistribution (AID 450;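 active = compounds whose dose series gives a full or clear partial fitted curve of increased nuclear translocation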; note: potency is the fitted concentration of half-maximal effect)
Glucocorticoid receptor (Homo sapiens), sequence (P04150 whole entry, looked up): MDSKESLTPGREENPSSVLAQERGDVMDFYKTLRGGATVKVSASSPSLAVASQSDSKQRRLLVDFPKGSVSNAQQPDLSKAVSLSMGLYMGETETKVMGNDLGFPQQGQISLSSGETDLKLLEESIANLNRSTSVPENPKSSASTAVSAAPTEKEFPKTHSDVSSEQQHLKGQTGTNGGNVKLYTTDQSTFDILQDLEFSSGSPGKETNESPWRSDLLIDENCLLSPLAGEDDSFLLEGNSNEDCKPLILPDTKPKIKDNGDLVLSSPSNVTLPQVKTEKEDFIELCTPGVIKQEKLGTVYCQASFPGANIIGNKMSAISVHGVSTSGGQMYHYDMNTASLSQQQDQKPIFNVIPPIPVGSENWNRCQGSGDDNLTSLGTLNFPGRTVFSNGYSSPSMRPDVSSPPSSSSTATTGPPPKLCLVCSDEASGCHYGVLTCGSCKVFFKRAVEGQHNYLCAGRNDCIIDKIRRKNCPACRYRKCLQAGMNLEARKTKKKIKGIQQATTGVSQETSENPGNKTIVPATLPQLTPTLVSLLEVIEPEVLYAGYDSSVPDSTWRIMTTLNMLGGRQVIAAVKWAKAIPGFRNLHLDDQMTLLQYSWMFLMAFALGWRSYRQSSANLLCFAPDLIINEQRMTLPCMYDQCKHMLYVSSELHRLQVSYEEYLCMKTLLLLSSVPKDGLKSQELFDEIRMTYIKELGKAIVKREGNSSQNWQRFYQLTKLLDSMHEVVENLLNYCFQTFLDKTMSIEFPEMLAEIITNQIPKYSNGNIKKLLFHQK

CCC(=O)Nc1nc2ccccc2n1CCN(C)C
inactive: activity change, negative = inhibition [1] 3.29% | activity change, negative = inhibition [2] -7.56% | activity, negative = inhibition [3] 10.7% | Potency [4] > 20.6 µM

COc1cccc(Cn2c(NCC(C)C)nc3c2c(=O)n(C)c(=O)n3C)c1
inactive: activity change, negative = inhibition [1] 15.5% | activity change, negative = inhibition [2] -1.36% | activity, negative = inhibition [3] -6% | Potency [4] > 20.6 µM

COc1ccccc1-c1nnc2sc(COc3ccccc3)nn12
inactive: activity change, negative = inhibition [1] -9.17% | activity change, negative = inhibition [2] 13.4% | activity, negative = inhibition [3] -10.5% | Potency [4] > 20.6 µM

O=C(CN1C(=O)c2ccccc2C1=O)NCc1ccncc1
inactive: activity change, negative = inhibition [1] -3.15% | activity change, negative = inhibition [2] -0.713% | activity, negative = inhibition [3] 5.8% | Potency [4] > 20.6 µM

CSc1nc(C)cc(OCCNS(=O)(=O)c2cc(C)ccc2C)n1
inactive: activity change, negative = inhibition [1] -11.3% | activity change, negative = inhibition [2] -2.9% | activity, negative = inhibition [3] 1.66% | Potency [4] > 20.6 µM

COc1ccc(C(=O)Cn2c(N3CCCCC3)nc3c2c(=O)n(C)c(=O)n3C)cc1OC
inactive: activity change, negative = inhibition [1] 14.7% | activity change, negative = inhibition [2] 21% | activity, negative = inhibition [3] -0.755% | Potency [4] > 20.6 µM

Cn1ncc(N=Cc2ccccc2O)c1C(=O)N1CCOCC1
inactive: activity change, negative = inhibition [1] 2.72% | activity change, negative = inhibition [2] -6.4% | activity, negative = inhibition [3] -4.13% | Potency [4] > 20.6 µM

N/C(CCCN1CCCCC1)=N/O
inactive: activity change, negative = inhibition [1] 14.3% | activity change, negative = inhibition [2] -3.1% | activity, negative = inhibition [3] -0.379% | Potency [4] > 20.6 µM

CSc1nc(Oc2ccc(=O)[nH]n2)nc(N(C)C)n1
inactive: activity change, negative = inhibition [1] 0.488% | activity change, negative = inhibition [2] -5.44% | activity, negative = inhibition [3] 3.84% | Potency [4] > 20.6 µM

CCOC(=O)CSc1nc(C)c(C(C)=O)cc1C#N
inactive: activity change, negative = inhibition [1] 8.73% | activity change, negative = inhibition [2] -3.61% | activity, negative = inhibition [3] 6.11% | Potency [4] > 20.6 µM

CCn1cc(C(=O)NCC2CCCO2)c(=O)c2cc(F)c(N3CCN(C)CC3)cc21 (centres undefined)
inactive: activity change, negative = inhibition [1] -11.4% | activity change, negative = inhibition [2] -20.1% | activity, negative = inhibition [3] -0.513% | Potency [4] > 20.6 µM

COc1ccccc1C1(CC(=O)N2CCOCC2)CCOC(C(C)C)C1 (centres undefined)
inactive: activity change, negative = inhibition [1] 3.63% | activity change, negative = inhibition [2] 13.2% | activity, negative = inhibition [3] -0.0907% | Potency [4] > 20.6 µM

Cc1sccc1C1C(C#N)=C(N)SC(N)=C1C#N
inactive: activity change, negative = inhibition [1] -12.4% | activity change, negative = inhibition [2] 15% | activity, negative = inhibition [3] -25.4% | Potency [4] > 20.6 µM

Cc1nc(=O)c(-c2ccccc2)c(C)n1-c1ccc(S(N)(=O)=O)cc1
inactive: activity change, negative = inhibition [1] 7.15% | activity change, negative = inhibition [2] -1.07% | activity, negative = inhibition [3] 7.76% | Potency [4] > 20.6 µM

CC(O)c1n(C)c(Cl)c[n+]1C (centres undefined)
inactive: activity change, negative = inhibition [1] 0.68% | activity change, negative = inhibition [2] -4.99% | activity, negative = inhibition [3] -4.96% | Potency [4] > 20.6 µM

Cn1c(NCCN2CCCCC2)cc(=O)n(C)c1=O
inactive: activity change, negative = inhibition [1] 6.19% | activity change, negative = inhibition [2] -24.7% | activity, negative = inhibition [3] 9.99% | Potency [4] > 20.6 µM

C=CCOc1ccc(/C(O)=C2/C(=O)C(=O)N(CCCN3CCOCC3)C2c2ccccc2)cc1 (centres undefined)
inactive: activity change, negative = inhibition [1] -4.92% | activity change, negative = inhibition [2] 12.9% | activity, negative = inhibition [3] -5.01% | Potency [4] > 20.6 µM

CCN(CC)CCN1C(=O)C(=O)/C(=C(/O)c2ccc(Cl)cc2)C1c1ccncc1 (centres undefined)
inactive: activity change, negative = inhibition [1] -3.59% | activity change, negative = inhibition [2] 22.9% | activity, negative = inhibition [3] 7.2% | Potency [4] > 20.6 µM

O=C1C2ON(c3ccccc3)C(c3ccncc3)C2C(=O)N1c1ccc(Br)cc1 (centres undefined)
inactive: activity change, negative = inhibition [1] -1.42% | activity change, negative = inhibition [2] 10.7% | activity, negative = inhibition [3] -10.2% | Potency [4] > 20.6 µM

Cn1c(N)c(C#N)c(C#N)c1-c1ccccc1
inactive: activity change, negative = inhibition [1] -21.2% | activity change, negative = inhibition [2] 4.54% | activity, negative = inhibition [3] -8.46% | Potency [4] > 20.6 µM

CC1CN(C2CCN(S(=O)(=O)Cc3ccccc3)CC2)CC(C)O1 (centres undefined)
inactive: activity change, negative = inhibition [1] 3.47% | activity change, negative = inhibition [2] -2.24% | activity, negative = inhibition [3] 5.06% | Potency [4] > 20.6 µM

C=CCOc1nc2c(c(=O)n(C)c(=O)n2C)n1Cc1ccc(Cl)cc1
inactive: activity change, negative = inhibition [1] -1.14% | activity change, negative = inhibition [2] -8.76% | activity, negative = inhibition [3] -5.11% | Potency [4] > 20.6 µM

COc1ccc(/C(O)=C2\C(=O)C(=O)N(CCN(C)C)C2c2cccc(OC)c2OC)cc1 (centres undefined)
inactive: activity change, negative = inhibition [1] 10.8% | activity change, negative = inhibition [2] -5.32% | activity, negative = inhibition [3] 11.6% | Potency [4] > 20.6 µM

COCCN(Cc1ccccc1)P(=O)(O)c1ccccc1OCC(=O)O
inactive: activity change, negative = inhibition [1] -2.92% | activity change, negative = inhibition [2] -4.16% | activity, negative = inhibition [3] 2.47% | Potency [4] > 20.6 µM

CC1(C)CC(=O)C2=C(C1)OC(N)=C(C#N)C2C1C=CCCC1 (centres undefined)
inactive: activity change, negative = inhibition [1] 3.93% | activity change, negative = inhibition [2] 24.4% | activity, negative = inhibition [3] -5.68% | Potency [4] > 20.6 µM

COCCNc1oc(-c2ccc(Cl)cc2)nc1C#N
inactive: activity change, negative = inhibition [1] -8.7% | activity change, negative = inhibition [2] -6.46% | activity, negative = inhibition [3] -5.03% | Potency [4] > 20.6 µM
